Sampled rows, rich in hits. Any-hit rate of the full collection: about 3.7%.
TIM10 inh = growth inhibitors of isogenic TIM10 control yeast, primary screen, counter-screen for tim10-1 yeast inhibitor project, luminescence, uHTS | S. cerevisiae TIM10 strain growth, BacTiter-Glo luminescence, 24 h | AID 463195, 2010 | 330,000 compounds, 1.4% hits | inhibition, % at 10 µM;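 active = inhibition of 40% or more at the single tested concentration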;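 also: wild-type TIM10 isogenic control strain grown at permissive 25 °C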
NLRP3 yeast inh = NALP3 inflammasome inhibitors in reconstituted yeast, primary screen, luminescence, uHTS. inhibition, % at 10 µM. 330,000 compounds, 0.39% hits. Yeast reconstituted NLRP3/ASC/caspase-1, beta-gal luminescence, 24 h;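 active = inhibition of 50% or more; inactive = inhibition below 50%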
tim10-1 inh = growth inhibitors of tim10-1 mutant yeast, primary screen, luminescence, uHTS | S. cerevisiae tim10-1 ts strain growth, BacTiter-Glo, 24 h | inhibition, % at 20 µM | 330,000 compounds, 2.2% hits | AID 463190, 2010;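 active = inhibition of at least 40%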;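 also: mutant grown at 25 °C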
PfHsp90 set2 = growth inhibition of PfHsp90-expressing yeast, primary screen, antimalarial PfHsp90 inhibitor project, S. cerevisiae, BacTiter-Glo luminescence, single point, set 2; 310,000 compounds, 0.32% hits; inhibition, % at 9.4 µM; BacTiter-Glo ATP, 48 h; yeast lacking PDR1 and PDR3 efflux regulators;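 active = every replicate shows inhibition above about 80%, whatever the replicate mean, limit read from the data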
tim23-1 inh = growth inhibitors of tim23-1 mutant yeast, primary screen, luminescence, uHTS | S. cerevisiae tim23-1 growth, BacTiter-Glo luminescence, 24 h | inhibition, % at 20 µM | 330,000 compounds, 1.3% hits | AID 463212, 2010;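 active = growth inhibition of the mutant yeast at or above 50%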;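 also: temperature-sensitive mutant grown at 25 °C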
tim10-1 conf = growth inhibitors of tim10-1 mutant yeast, confirmation, single concentration, luminescence, S. cerevisiae; shares compounds with tim10-1 inh; S. cerevisiae tim10-1 ts strain growth, BacTiter-Glo, 24 h; inhibition, % at 20 µM; 7,400 compounds, 56% hits; AID 463213, 2010;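 active = inhibition of yeast growth at or above a set limit in either of two repeat tests at 20 µM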;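 also: tim10-1 mutant grown at permissive 25 °C to find synthetic lethal compounds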
A number is an active result; i = inactive; nt = no result shown.

SMILES	TIM10 inh	NLRP3 yeast inh	tim10-1 inh	PfHsp90 set2	tim23-1 inh	tim10-1 conf
COCCNC(=O)/C(C#N)=C/c1ccc(OC(=O)c2cccs2)c(OC)c1	nt	nt	nt	i	nt	nt
NC(=O)C1CCN(C(=O)CC(c2ccccc2)c2ccccc2)CC1	i	i	i	i	i	nt
FC(F)(F)c1nnc2ccc(N3CCCC3)nn12	i	i	i	nt	i	nt
COc1cc(OC)cc(C(=O)NC2CCCCCCC2)c1	i	i	i	i	i	nt
CCNC(=S)Nc1scc(-c2ccccc2)c1C(=O)OCC	i	i	41.1	i	i	i
Cc1nnc(SCc2cc(=O)oc3ccc4ccccc4c23)n1Cc1ccccc1	i	i	46	i	i	i
O=C(Nc1nnc(C2=COCCO2)o1)c1ccc([N+](=O)[O-])cc1	i	i	46	i	i	35
O=C(Nc1ccc(Cl)cc1)NC1CCCCC1Cc1ccco1 (stereo not given)	i	i	47	i	i	41
CC1CC(C)CN(S(=O)(=O)c2ccc3c(c2)CC(C)N3C(=O)C2CCC2)C1 (stereo not given)	i	i	43	i	i	i
O=C(/C=C/C=C/c1ccccc1)CC1(O)C(=O)N(CCc2ccccc2)c2ccccc21 (stereo not given)	i	i	45	nt	i	52
Cc1ccc(-n2c(-c3ccccc3)c[n+]3c2CCc2ccccc2-3)c(C)c1	i	i	43	nt	i	i
O=C(CCNC(=O)c1ccc(Br)cc1)NC1CCCc2ccccc21 (stereo not given)	i	i	i	nt	i	nt
COc1ccc2nc(NC(=O)CCc3cc(OC)c(OC)c(OC)c3)sc2c1	i	i	i	i	i	nt
O=C(Nc1ncn[nH]1)c1cccc(S(=O)(=O)N2CCOCC2)c1	i	i	i	i	i	nt
Oc1cccc2ccc(/C=C/c3cccs3)nc12	i	i	41	i	i	i
O=C(COC(=O)C1CC2C=CC1C2)Nc1cccc(S(=O)(=O)N2CCCCCC2)c1 (stereo not given)	i	i	49	i	i	i
COc1ccc(-c2nn(-c3ccccc3)cc2/C=C(\CC(=O)O)c2nc3ccccc3s2)cc1OC	i	i	71	i	i	41
FC(F)(F)c1cccc(Nc2cc(-c3ccccc3)nc3ncnn23)c1	i	i	i	i	i	nt
Cc1ccc(-n2nnnc2CNC(=O)c2ccc([N+](=O)[O-])o2)cc1C	i	i	43	i	i	31
COc1ccc(OCC(=O)N(C)CC2COc3ccccc3O2)cc1 (stereo not given)	i	i	i	i	i	nt
CCOc1ccc(OCc2ccc(C(=O)N3CCCC(C)C3)cc2)cc1 (stereo not given)	i	i	41	i	i	i
CCn1c(SCc2c(F)cccc2Cl)nnc1-c1ccco1	i	i	49	i	i	41
[O-][n+]1ccccc1/C=C/c1ccccc1	i	i	i	i	i	nt
COc1ccc(-c2nc3scc(-c4ccc(OC)c(OC)c4)c3c(=O)o2)cc1	i	i	i	i	i	nt
COc1cc(SC)ccc1C(=O)Nc1ccc(Br)cn1	i	i	i	i	i	nt
SMILES	TIM10 inh	NLRP3 yeast inh	tim10-1 inh	PfHsp90 set2	tim23-1 inh	tim10-1 conf
O=C(Nc1cccc(C(F)(F)F)c1)c1sc(Cl)nc1C(F)(F)F	i	i	i	i	i	nt
COc1ccc(Cl)cc1NC(=O)CN(C)C(=O)C1CC1	i	i	i	i	i	nt
CO/N=C(\C(=O)O)c1csc(NN=C(C)C)n1	i	i	i	i	i	nt
CC(Sc1ccc(S(=O)(=O)N2CCN(C)CC2)cn1)C(=O)Nc1cccc(Cl)c1Cl (stereo not given)	nt	nt	nt	i	nt	nt
CCn1cc(C(=O)N[C@@H](C)C(=O)NCCCn2ccnc2)c(=O)c2cc3c(cc21)OCO3	i	i	i	i	i	nt
CCOC(=O)c1c(NC(=S)N2CCN(C)CC2)sc(C)c1-c1ccccc1	i	i	43	i	i	31
CCOC(=O)C1=CN(Cc2cccc(-c3cccnc3)c2)S(=O)(=O)N(C)C1C (stereo not given)	i	nt	i	i	i	nt
COc1ccc(C2(OC)Oc3cc(OC)ccc3C(=O)C2(O)OC)cc1 (stereo not given)	nt	nt	nt	i	nt	nt
CN1CCN(C(=O)c2cc(COc3ccc(F)cc3Cl)on2)CC1c1ccccc1 (stereo not given)	i	i	i	i	i	nt
Cc1ccc(NC(=O)c2sc(N)nc2-c2ccccc2)cc1C	i	i	49	i	i	37
Cc1ccc(NC(=O)CSc2nnnn2-c2cccnc2)c(C)c1	i	i	i	i	i	nt
CCN1CCN(C(=S)c2ccc(OC)cc2)CC1	i	i	i	nt	i	nt
CC(C)/C(=N\NS(=O)(=O)c1ccc(Br)cc1)c1cccs1	i	i	41.2	i	i	33.9
CC(C)Nc1nc(-c2ccccc2)nc(-n2ccnc2)n1	i	i	41	nt	i	i
COc1ccc(Cl)cc1NS(=O)(=O)c1cccc(C(=O)NCC(c2ccco2)N(C)C)c1 (stereo not given)	i	i	i	i	i	nt
Cc1c(NC(=O)Cc2ccccc2)cccc1C(=O)NN1C(=O)c2ccccc2C1=O	i	i	i	i	i	nt
O=C(COC(=O)C1CC2C=CC1C2)Nc1cccc(S(=O)(=O)N2CCCCC2)c1 (stereo not given)	i	i	i	i	i	nt
CCOC(=O)CSc1n[nH]c(-c2ccco2)n1	i	i	i	i	i	nt
Nc1nc(N)nc(-c2cc(O)ccc2O)n1	i	i	i	i	i	nt
CCOC(=O)c1c(-c2ccc(-c3ccccc3)cc2)csc1NC(=O)CNCCN(C)C	i	i	43.0	i	i	i
Cc1ccc(S(=O)(=O)NC(=O)c2ccc(-c3ccc(-c4ccccc4)cc3)o2)c(C)c1	i	i	43	nt	i	33
COc1ccc(N2C(=O)CC(N3CCC(O)(c4cccc(C(F)(F)F)c4)CC3)C2=O)cc1 (stereo not given)	i	i	43	i	i	33
CCOC(=O)c1c(-c2ccccc2)csc1NC(=S)NC	i	i	42.3	i	i	38.5

Compound activity (PubChem)
